Source: PubChem (Buhrlage Lab, Dana-Farber Cancer Institute and Novartis Institutes for BioMedical Research (Cambridge, Mass))
Only some compounds are listed: those with a hit (about 4.6% of all), similar ones and a draw of the others.
USP7 inh: human USP7 deubiquitinase inhibition; Q93009; purified USP7, Ub-rhodamine cleavage fluorescence; inhibition, % at 20 µM; hit rate 0.3% among 47,000; AID 1645854
Target sequence (Q93009 whole entry, looked up): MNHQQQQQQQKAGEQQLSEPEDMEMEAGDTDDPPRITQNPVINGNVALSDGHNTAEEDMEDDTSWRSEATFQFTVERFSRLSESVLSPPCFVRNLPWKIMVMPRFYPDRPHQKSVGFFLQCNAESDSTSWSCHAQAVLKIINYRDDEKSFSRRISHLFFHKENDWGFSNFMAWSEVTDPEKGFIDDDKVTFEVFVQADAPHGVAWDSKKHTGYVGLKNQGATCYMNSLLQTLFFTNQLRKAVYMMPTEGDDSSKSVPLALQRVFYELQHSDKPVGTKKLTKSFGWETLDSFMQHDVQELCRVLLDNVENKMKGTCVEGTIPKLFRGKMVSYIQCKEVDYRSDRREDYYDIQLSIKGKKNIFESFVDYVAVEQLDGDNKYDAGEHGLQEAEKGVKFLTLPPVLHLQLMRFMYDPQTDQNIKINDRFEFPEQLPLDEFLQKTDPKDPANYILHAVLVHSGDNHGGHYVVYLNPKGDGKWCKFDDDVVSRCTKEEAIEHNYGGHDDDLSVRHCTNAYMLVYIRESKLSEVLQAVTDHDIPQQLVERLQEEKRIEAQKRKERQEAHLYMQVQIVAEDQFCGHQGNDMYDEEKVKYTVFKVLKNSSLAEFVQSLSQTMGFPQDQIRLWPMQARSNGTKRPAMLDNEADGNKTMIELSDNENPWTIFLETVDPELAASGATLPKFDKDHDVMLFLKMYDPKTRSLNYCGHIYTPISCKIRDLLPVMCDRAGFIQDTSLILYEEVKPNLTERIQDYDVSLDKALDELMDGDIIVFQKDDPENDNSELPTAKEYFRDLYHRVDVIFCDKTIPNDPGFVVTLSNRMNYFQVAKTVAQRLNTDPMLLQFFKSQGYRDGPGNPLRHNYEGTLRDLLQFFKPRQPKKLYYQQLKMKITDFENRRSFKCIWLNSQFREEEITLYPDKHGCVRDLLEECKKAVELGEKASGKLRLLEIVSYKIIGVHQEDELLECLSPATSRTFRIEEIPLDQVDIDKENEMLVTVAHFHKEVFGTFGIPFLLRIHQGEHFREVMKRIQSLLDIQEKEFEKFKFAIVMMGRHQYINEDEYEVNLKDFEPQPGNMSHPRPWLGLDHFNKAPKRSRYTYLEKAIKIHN
UCHL1 inh: human UCHL1 deubiquitinase inhibition; purified UCHL1, Ub-rhodamine cleavage fluorescence; hit rate 0.2% among 47,000; P09936; inhibition, % at 20 µM
USP10 block: blocks human USP10 ubiquitin-rhodamine cleavage | hit rate 1.1% among 47,000 | Q14694 | inhibition, % at 20 µM | purified USP10, Ub-rhodamine fluorescence, 60 min
USP8 block: blocks human USP8 ubiquitin-rhodamine cleavage | purified USP8, Ub-rhodamine cleavage fluorescence, 30 min | inhibition, % at 20 µM | hit rate 4.2% among 47,000
Starred values were filed as active, the others as inactive. No stated cut-off is given here; in the data, active means inhibition above about 30%; inactive means the rest.

What do the screens show for `Cc1ccc2c(c1)C(=O)N1CCCC1C(=O)N2CC(=O)N1CCCC(C)C1` (configuration not stated)?
USP7 inh: 4; UCHL1 inh: 1; USP10 block: 2; USP8 block: -1

Results for CC(c1ccccc1)n1cnc2c(cnn2C(C)(C)C)c1=O (configuration not stated) ?
USP7 inh: -3; UCHL1 inh: 1; USP10 block: 1; USP8 block: 0

How did O=C(NCc1ccco1)c1ccc(Cn2c(SCc3ccccc3)nc3ccncc32)cc1 do in these assays?
USP7 inh: 59*; UCHL1 inh: 3; USP10 block: 0; USP8 block: 35*

Results for Cn1c(SCc2nc3ccccc3c(=O)[nH]2)nc2ccccc21 ?
USP7 inh: -3; UCHL1 inh: -10; USP10 block: -4; USP8 block: 34*

How did CCn1c(=O)n(CC(=O)c2ccc(Cl)cc2)c2c(C(N)=O)nc(-c3ccco3)nc21 do in these assays?
USP7 inh: 40*; UCHL1 inh: 22; USP10 block: 6; USP8 block: 49*

What do the screens show for `O=C(O)c1c(CNC2CCCCC2)c2ccccc2n1Cc1cccc(F)c1`?
USP7 inh: -144; UCHL1 inh: -150; USP10 block: -4; USP8 block: -1

What do the screens show for `CC(C)OC(=O)c1cc2c(ccn2-c2ccc(F)cc2)n1CC(=O)N(C)C1CCCCC1`?
USP7 inh: 2; UCHL1 inh: 0; USP10 block: -1; USP8 block: 60*

What do the screens show for `Cc1ccccc1C(=O)Nc1cccc(-n2cnnn2)c1C`?
USP7 inh: -7; UCHL1 inh: -12; USP10 block: -6; USP8 block: -4

How did Cc1nc(-c2cccc(NC(=O)C3CC(=O)N(c4cccc(Cl)c4)C3)c2)no1 (configuration not stated) do in these assays?
USP7 inh: 12; UCHL1 inh: 4; USP10 block: 4; USP8 block: 31*

How did Cc1nc2cc(-c3noc(-c4cccc5[nH]ccc45)n3)ccc2o1 do in these assays?
USP7 inh: 12; UCHL1 inh: 3; USP10 block: 3; USP8 block: 55*

What do the screens show for `O=C(NCCc1ccccc1F)c1ccc(N2C(=O)CCS2(=O)=O)cc1`?
USP7 inh: 1; UCHL1 inh: 0; USP10 block: 6; USP8 block: 12

How did COc1ccc(-n2cc(C(=O)Nc3cccc4ncccc34)nn2)cc1 do in these assays?
USP7 inh: 6; UCHL1 inh: -1; USP10 block: -2; USP8 block: 9

What do the screens show for `COc1ccc(-c2noc(-c3nnn(-c4ccccc4Cl)c3C)n2)cc1`?
USP7 inh: 1; UCHL1 inh: 4; USP10 block: 4; USP8 block: 4

What do the screens show for `Nc1nnc(-c2cc(-c3ccc4c(c3)OCO4)on2)o1`?
USP7 inh: 8; UCHL1 inh: 1; USP10 block: 17; USP8 block: 54*

How did COc1ccc(-c2cc3ncnc(NC(C)c4ccco4)c3s2)cc1 (configuration not stated) do in these assays?
USP7 inh: -21; UCHL1 inh: -11; USP10 block: -7; USP8 block: 15

Results for OC(CNCC(c1ccccc1)c1c[nH]c2ccccc12)c1ccccc1 (configuration not stated) ?
USP7 inh: -15; UCHL1 inh: 1; USP10 block: 0; USP8 block: -6

What do the screens show for `CCOCCc1nnc(NC(=O)C(=O)c2cc(C)n(-c3ccc(F)cc3)c2C)s1`?
USP7 inh: 5; UCHL1 inh: 1; USP10 block: -1; USP8 block: 0

Results for CCOC(=O)C1CCCN(C(=O)C(=O)c2cn(CC(=O)N3CCCCC3)c3ccccc23)C1 (configuration not stated) ?
USP7 inh: 2; UCHL1 inh: 5; USP10 block: -4; USP8 block: 80*

Results for O=C(Cn1cc(-c2ccccc2)oc1=O)NCc1ccc(Cl)cc1 ?
USP7 inh: -1; UCHL1 inh: 1; USP10 block: -2; USP8 block: 31*

Results for CC(C)(C)c1cc(NC(=O)CSc2nnc(C3CC3)n2Cc2ccccc2)on1 ?
USP7 inh: -4; UCHL1 inh: 7; USP10 block: 1; USP8 block: -7

Results for CC(=O)c1c(O)c2ccccc2n(Cc2ccccc2)c1=O ?
USP7 inh: -34; UCHL1 inh: -3; USP10 block: -5; USP8 block: 36*

How did Cc1ccc(NC(=O)CCn2cnc3c2c(=O)n(C)c(=O)n3C)cc1C do in these assays?
USP7 inh: 1; UCHL1 inh: 0; USP10 block: 0; USP8 block: 19

Results for O=C(Cn1cc(S(=O)(=O)Cc2ccccc2)c2ccccc21)Nc1ccccc1 ?
USP7 inh: 0; UCHL1 inh: -8; USP10 block: -5; USP8 block: 34*
